Test results reported in the supplement of paper PMC13380429.
Values without a mark were called inactive.

Tested on: Vero E6 infected with SARS-CoV-2
Test: inhibition of SARS-CoV-2 cytopathic effect; higher = more antiviral protection, active = above 15
Details: 48 h

Structure (SMILES) | inhibition of SARS-CoV-2 cytopathic effect (1 nM) [%] | inhibition of SARS-CoV-2 cytopathic effect (8.33 nM) [%] | inhibition of SARS-CoV-2 cytopathic effect (100 nM) [%] | inhibition of SARS-CoV-2 cytopathic effect (833.33 nM) [%] | inhibition of SARS-CoV-2 cytopathic effect (10000 nM)
COc1cc(COc2cc(N)c(Cl)cc2C(=O)CCC2CCN(CCNS(C)(=O)=O)CC2)cc(OC)c1 | 0.91 | 2.62 | -0.09 | 2.63 | 28.3% (active)
Cn1cccc1/C=C1\C(=O)NC(=O)c2ccccc21 | 2.55 | -0.08 | -1.24 | -2.42 | 5%
CC(C)(N)Cc1ccccc1 [phentermine] | 2.16 | 1.33 | 2.37 | 3.73 | 1.23%
Cc1cccc(C)c1NC(=O)c1ccc(N)cc1 [ameltolide] | 0.76 | 1.03 | 0.37 | -0.04 | -2.67%
NS(=O)(=O)c1cc(C(=O)O)cc(N2CCCC2)c1Oc1ccccc1 [piretanide] | 3.5 | 5.18 | 2.39 | -2.57 | 1%
N=C(N)c1ccc(/C=C/c2ccc(C(=N)N)cc2O)cc1 [hydroxystilbamidine] | -3.2 | -1.76 | -5.12 | -3.2 | -1.16%
CCn1c2ccccc2c2cc(CNCc3ccccc3OC)ccc21 | 3.14 | 2.16 | 0.25 | -1.14 | -6.1%
CC(C)n1nc(-c2cc3cc(O)ccc3[nH]2)c2c(N)ncnc21 | 1.52 | 2.09 | 1.4 | 2.07 | -1.69%
CN(C)CCCN1c2ccccc2Sc2ccc(C(F)(F)F)cc21 [triflupromazine] | 1.3 | -0.49 | -1.51 | 1.78 | 0.59%
FC(F)(F)c1ccc(CNc2ccc(Cc3c[nH]c4ncc(Cl)cc34)cn2)cn1 [pexidartinib] | 0.78 | 3.65 | 0.98 | 0.96 | 11.6%
COc1ccc(Cn2ccc3ccc(C(=O)NO)cc32)cc1 | 0.35 | 0.42 | 3.29 | 1.7 | -2.47%
O=C(O)CNC(=O)C1C(=O)N(C2CCCCC2)C(=O)N(C2CCCCC2)C1=O [daprodustat] | -0.26 | 1.23 | 2.21 | 2.38 | -0.29%
CCOc1cc(N)c(Cl)cc1C(=O)NCC1CN(Cc2ccc(F)cc2)CCO1 (stereo not given) [mosapride] | 0.88 | 2.99 | 3.38 | 2.51 | 6.25%
COc1cc2c(CCNC(C)=O)c[nH]c2cc1Cl [6-chloromelatonin] | 0.92 | 0.78 | -1.78 | 4.57 | -13.2%
CC(=O)[C@@]12O[C@](C)(c3ccccc3)O[C@@H]1C[C@H]1[C@@H]3CCC4=CC(=O)CC[C@]4(C)[C@H]3CC[C@@]12C [algestone-acetophenide] | 0.43 | 0.88 | 1.95 | 2.43 | 2.91%
CN1CCN(Cc2ccc(Nc3ncc(Cl)c(Nc4ccccc4S(=O)(=O)N(C)C)n3)cc2)CC1 | 1.64 | 0.81 | 2.68 | -8.19 | -10.2%
CN(C)C(=S)SC(=S)N(C)C [tetramethylthiuram-monosulfide] | -5.07 | -6.29 | -7.33 | 11.9 | 10%
Cn1c(COc2ccc(CC3SC(=O)NC3=O)cc2)nc2ccccc2c1=O (stereo not given) [balaglitazone] | -1.69 | -0.56 | -0.1 | -2.45 | -7.04%
CCCC(=O)C1CCN(c2ncnc3c2CN(C(=O)c2ccc(-c4ccccc4)cc2)CC3)CC1 | -1.91 | -1.68 | 2.34 | -0.3 | -1.38%
CC(C)[C@@H]1CC[C@@H](C)C[C@H]1O [levomenthol] | 0.46 | -1.68 | 1.02 | 0.09 | -0.2%
